Source: PubChem BioAssay (NCI)
About 83,000 compounds went through this panel and 20% of them were active in at least one assay; those are over-represented in the sample as a whole.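 Results are percent growth after 48 hours of single-concentration exposure. 100 means growth as in untreated cells, lower positive values show inhibition; negative values down to -100 show cell death.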 Values without a mark were called inactive. The source made the active and inactive calls. The calls were made as follows: active = growth percent below 10; inactive = the rest.

system: SK-OV-3 ovarian; experiment: NCI-60 one-dose screen, 48 h (100 = growth as untreated, 0 = no growth, -100 = all killed); settings: 10 µM unless noted

In order of rising growth:
1. Oc1ccc(CCC2CCNc3ccccc32)cc1 (stereo unspecified)  73.1%
2. Nc1cc2ccccc2c(O)c1O  79.3%
3. CC(=O)[C@@]1(O)CC[C@H]2[C@@H]3CC[C@@H]4CC(=O)CC[C@]4(C)[C@H]3[C@@H](O)C[C@@]21C  82.7%
4. CSCCC(NC(=O)C(Cl)Cl)C(=O)O (stereo unspecified)  85.6%
5. c1ccc(-c2ccc3ccccc3c2)cc1  90.5%
6. C=CCN1CCCC1=O  92.9%
7. COc1ccc(C2CC(c3ccccc3)=Nc3ccccc3S2)cc1 (stereo unspecified)  95.3%
8. Cc1[nH]n(-c2ccccc2)c(=O)c1C=NC(=S)C(N)=S  96%
9. C=C(OC(C)=O)c1ccccc1  96%
10. O=C(OCC1CCCO1)c1ccc([N+](=O)[O-])cc1 (stereo unspecified)  97.9%
11. CCCCNC(=O)c1ccc(OCC)cc1  98.7%
12. CCC(=O)Oc1ccc2ccccc2c1  98.9%
13. CC(=O)c1cccs1  99%
14. C/C(O)=C(/C=N\C(=S)Nc1ccc(S(=O)(=O)Nc2nccs2)cc1)C(=O)Nc1ccccc1C  100%
15. Nc1cccc2cccc(O)c12  100%
16. CC(c1ccccc1)N(C)C (stereo unspecified)  103%
17. NC(=O)N1CCOCC1  103%
18. CC(C)c1ccccc1NC(=O)N1CCC(C(C)C)CC1  105%
19. NC(CO)(CO)c1ccccc1  105%
20. O=Cc1c(O)c2ccccc2[nH]c1=O  105%
21. O=C(O)c1cccc(-n2ncc(Cl)c(Cl)c2=O)c1  106%
22. Cc1ccc(OC(=O)c2ccccc2)cc1  107%
23. CCOC(=O)CO  109%
24. CCOc1ccccc1NC(=O)CCl  109%
25. N#Cc1ccc2nc[nH]c2c1  109%
26. O=C(O)CSCC(=O)Nc1cc(C(F)(F)F)ccc1Cl  109%
27. C=CC(=O)OC1CCC(C(C)(C)CC)CC1 (stereo unspecified)  111%
28. O=C(NC1CCCCC1)c1ccc(Cl)cc1  114%
29. CC(CCC#N)(CCC#N)C(=O)c1ccccc1  115%
30. Cc1ccc2nc(-c3ccc(N=Cc4ccccc4O)cc3)sc2c1  115%
31. COc1cccc2c1Cc1ccccc1-2  115%
32. C=CCC(OC(C)=O)c1ccc(C(C)C)cc1 (stereo unspecified)  115%
33. NC(=S)N/N=C/c1ccc(Cl)cc1  118%
34. CC(=O)c1ccc(C)cc1  121%
35. Cc1ccc(NC(=O)c2ccccc2Cl)cc1  124%
36. Cc1ccc(S(=O)(=O)CCCl)cc1  124%
37. COC(=O)Cc1cc(COC(C)=O)ccc1C  125%

With `CCC12OC(COc3ccccc3)CN1CCN2c1ccccc1` (stereo unspecified) the growth was 106% [100 µM].

system: IGROV1 ovarian; experiment: as above; settings: 10 µM unless noted

In order of falling growth:
1. CC(c1ccccc1)N(C)C (stereo unspecified)  152%
2. Cc1ccc(OC(=O)c2ccccc2)cc1  132%
3. O=C(O)c1cccc(-n2ncc(Cl)c(Cl)c2=O)c1  130%
4. CC(CCC#N)(CCC#N)C(=O)c1ccccc1  125%
5. Cc1ccc(S(=O)(=O)CCCl)cc1  123%
6. C=CCC(OC(C)=O)c1ccc(C(C)C)cc1 (stereo unspecified)  123%
7. C=CC(=O)OC1CCC(C(C)(C)CC)CC1 (stereo unspecified)  117%
8. COc1cccc2c1Cc1ccccc1-2  115%
9. N#Cc1ccc2nc[nH]c2c1  115%
10. C=CCN1CCCC1=O  114%
11. NC(=O)N1CCOCC1  113%
12. C=C(OC(C)=O)c1ccccc1  113%
13. Cc1[nH]n(-c2ccccc2)c(=O)c1C=NC(=S)C(N)=S  112%
14. O=C(O)CSCC(=O)Nc1cc(C(F)(F)F)ccc1Cl  112%
15. CC(=O)c1cccs1  110%
16. CCCCNC(=O)c1ccc(OCC)cc1  108%
17. NC(=S)N/N=C/c1ccc(Cl)cc1  107%
18. COC(=O)Cc1cc(COC(C)=O)ccc1C  107%
19. C/C(O)=C(/C=N\C(=S)Nc1ccc(S(=O)(=O)Nc2nccs2)cc1)C(=O)Nc1ccccc1C  106%
20. CC(C)c1ccccc1NC(=O)N1CCC(C(C)C)CC1  106%
21. CCC(=O)Oc1ccc2ccccc2c1  106%
22. CCOC(=O)CO  105%
23. CSCCC(NC(=O)C(Cl)Cl)C(=O)O (stereo unspecified)  105%
24. NC(CO)(CO)c1ccccc1  104%
25. O=Cc1c(O)c2ccccc2[nH]c1=O  104%
26. O=C(NC1CCCCC1)c1ccc(Cl)cc1  103%
27. CC(=O)[C@@]1(O)CC[C@H]2[C@@H]3CC[C@@H]4CC(=O)CC[C@]4(C)[C@H]3[C@@H](O)C[C@@]21C  103%
28. O=C(OCC1CCCO1)c1ccc([N+](=O)[O-])cc1 (stereo unspecified)  101%
29. CC(=O)c1ccc(C)cc1  98.1%
30. Cc1ccc(NC(=O)c2ccccc2Cl)cc1  93.8%
31. COc1ccc(C2CC(c3ccccc3)=Nc3ccccc3S2)cc1 (stereo unspecified)  92%
32. Oc1ccc(CCC2CCNc3ccccc32)cc1 (stereo unspecified)  91.1%
33. c1ccc(-c2ccc3ccccc3c2)cc1  85.3%
34. Nc1cccc2cccc(O)c12  76%
35. Nc1cc2ccccc2c(O)c1O  67.3%
36. Cc1ccc2nc(-c3ccc(N=Cc4ccccc4O)cc3)sc2c1  64%

In the case of `CCOc1ccccc1NC(=O)CCl`, the growth is reported as -12% (active).

With `CCC12OC(COc3ccccc3)CN1CCN2c1ccccc1` (stereo unspecified) the growth was 93.4% [100 µM].
